# Screen size: about 10,000 compounds; about 5,600 (56%) were called active. Cut-off read from the data, not from the text of the source: active = inhibition above about 40%; inactive = the rest. So high a share suggests a set chosen from earlier hits. The list is a sample of the results.
# Biological target: Protein Mdm4 (Homo sapiens) + E3 ubiquitin-protein ligase Mdm2 (Homo sapiens) (UniProt O15151+Q00987)
# Test: Mdm2-MdmX complex disruptors, retested hits, confirmation, luminescence, single concentration (AID 489028)
# Conditions: Mdm2-MdmX binding, luminescent assay; at 8 µM; hits give high values
# Sequence of Protein Mdm4 (Homo sapiens) + E3 ubiquitin-protein ligase Mdm2 (Homo sapiens) (O15151 whole entry, looked up): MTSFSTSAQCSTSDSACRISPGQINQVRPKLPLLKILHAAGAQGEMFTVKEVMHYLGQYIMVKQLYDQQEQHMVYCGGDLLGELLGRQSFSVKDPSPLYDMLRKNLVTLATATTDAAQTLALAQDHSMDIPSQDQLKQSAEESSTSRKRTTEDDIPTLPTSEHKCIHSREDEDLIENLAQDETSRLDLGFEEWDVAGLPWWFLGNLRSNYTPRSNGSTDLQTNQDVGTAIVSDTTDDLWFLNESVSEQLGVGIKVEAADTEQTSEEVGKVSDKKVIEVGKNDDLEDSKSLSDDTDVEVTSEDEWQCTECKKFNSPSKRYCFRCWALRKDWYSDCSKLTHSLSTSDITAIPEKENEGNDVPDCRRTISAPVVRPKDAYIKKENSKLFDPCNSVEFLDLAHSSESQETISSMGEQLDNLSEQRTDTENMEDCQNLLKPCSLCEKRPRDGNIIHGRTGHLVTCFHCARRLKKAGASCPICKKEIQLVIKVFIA
# Sequence of Protein Mdm4 (Homo sapiens) + E3 ubiquitin-protein ligase Mdm2 (Homo sapiens) (Q00987 whole entry, looked up): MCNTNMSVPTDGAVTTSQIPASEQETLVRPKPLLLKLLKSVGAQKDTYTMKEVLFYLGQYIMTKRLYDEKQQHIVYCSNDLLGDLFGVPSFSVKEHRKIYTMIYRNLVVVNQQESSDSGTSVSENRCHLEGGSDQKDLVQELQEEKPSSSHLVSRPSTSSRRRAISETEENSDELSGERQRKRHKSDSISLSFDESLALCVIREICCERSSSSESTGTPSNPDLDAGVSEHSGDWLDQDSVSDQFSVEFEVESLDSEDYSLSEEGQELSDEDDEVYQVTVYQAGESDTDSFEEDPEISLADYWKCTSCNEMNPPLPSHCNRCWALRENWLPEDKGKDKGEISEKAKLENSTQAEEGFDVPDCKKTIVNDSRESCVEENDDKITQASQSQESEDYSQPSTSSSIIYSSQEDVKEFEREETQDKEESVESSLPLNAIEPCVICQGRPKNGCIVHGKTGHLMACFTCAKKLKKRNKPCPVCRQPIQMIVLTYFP
row,Structure (SMILES),inhibition
1,COc1ccc(C(C[N+](=O)[O-])n2nc(C)cc2C)cc1 (stereo not given),9.85% (inactive)
2,CCCc1nc2c(c(=O)c3ccccc3n2C)c(=O)n1C1CCCCCC1,87.2% (active)
3,CS(=O)(=O)c1ccc(-c2nnn(CC(=O)Nc3ccc4c(c3)OCCO4)n2)cc1,-2.65% (inactive)
4,COc1cc2c(cc1OC)C(C)N(S(=O)(=O)c1cnc(Cl)c(Cl)c1)CC2 (stereo not given),58.1% (active)
5,OCCCNc1nccc(-c2cc(Nc3cccc(Cl)c3)ncn2)n1,99.8% (active)
6,CCOc1ccc(C2c3[nH]c4ccccc4c3CCN2Cc2cccn2-c2ncccn2)cc1 (stereo not given),32.3% (inactive)
7,O=[N+]([O-])c1c(NCCO)cc(Sc2nc3ccccc3s2)c2nonc12,96.7% (active)
8,CCc1nn(-c2cc(Oc3cccc4ccccc34)nc(-c3ccccc3)n2)c(N)c1C#N,13.9% (inactive)
9,Cc1ccc(OCC(O)CN2CCN(CC(O)COc3ccc(C)cc3Cl)CC2)c(Cl)c1 (stereo not given),35.6% (inactive)
10,CC(=O)Nc1ccc(NC(=O)C2CCCN(S(=O)(=O)c3ccc(Cl)cc3)C2)cc1 (stereo not given),3.65% (inactive)
11,CN(C)CCCn1c(=O)n(Cc2ccccc2)c(=O)c2c3c(sc21)CCCCC3,37.5% (inactive)
12,COc1cc(OC)c(OC)cc1/C=N/Nc1ncnc2c1[nH]c1ccc(C)cc12,27% (inactive)
13,Cc1oc2c(c1C(=O)N1CCOCC1)C(=O)c1ccccc1C2=O,62.5% (active)
14,O=[N+]([O-])c1ccccc1S(=O)(=O)Nc1cccc2cccnc12,64.5% (active)
15,Cc1cccc(-c2nc3ccc(C(=O)NCCN4CCN(C)CC4)cc3nc2-c2cccc(C)c2)c1,28.6% (inactive)
16,O=c1[nH]c(CCl)nc2cc(-c3ccc(Cl)cc3)sc12,7.45% (inactive)
17,CN(C)CCCN(C(=O)c1ccc(S(=O)(=O)N2CCCCCC2)cc1)c1nc2cc3c(cc2s1)OCCO3,29.6% (inactive)
18,CC(C)(C)CC(C)(C)NCC(O)COCCOc1ccc(Br)cc1 (stereo not given),51.1% (active)
19,CC[C@]1(O)CC2CN(CCc3c([nH]c4ccccc34)[C@@](C(=O)OC)(c3cc4c(cc3OC)N(C=O)[C@H]3[C@@](O)(C(=O)OC)[C@H](OC(C)=O)[C@]5(CC)C=CCN6CC[C@]43[C@@H]65)C2)C1 (stereo not given in full),58.4% (active)
20,CC[C@]1(O)C[C@@H]2CN(CCc3c([nH]c4ccccc34)[C@@](C(=O)OC)(c3cc4c(cc3OC)N(C)[C@H]3[C@@](O)(C(=O)OC)[C@H](OC(C)=O)[C@]5(CC)C=CCN6CC[C@]43[C@@H]65)C2)C1,72.5% (active)
21,COc1cc(NC(=O)c2cncc(-c3ccc(C#N)cc3)c2)cc(C(=O)Nc2cccc(C(F)(F)F)c2)c1,55.5% (active)
22,C[C@@H]1C[C@@H]2O[C@H]2/C=C\C=C\C(=O)Cc2c(Cl)c(O)cc(O)c2C(=O)O1,54.2% (active)
23,O=C(CCCN1C(=O)/C(=C/c2ccco2)SC1=S)Nc1ccccc1,70.8% (active)

row,Structure (SMILES),inhibition
1,Cc1cccc(-c2oc3ccc(-c4ccc5c(c4)OCO5)cc3c2C#Cc2cncn2C)c1,30.1% (inactive)
2,Nc1nonc1-c1nc2ccccc2n1Cc1ccc(F)cc1,63.5% (active)
3,COC(=O)c1cc(NC(=O)c2nn(C)c(=O)c3ccccc23)cc(C(=O)OC)c1,3.8% (inactive)
4,CN(NC(=O)c1ccccc1F)c1nc(C(F)(F)F)nc2ccccc12,57% (active)
5,C/C(=N\NC(=O)c1ccccc1F)c1ccccn1,41.9% (active)
6,O=C(Cn1nnc(-c2ccccc2)n1)N/N=C/c1ccc(-c2ccc(Cl)cc2)o1,55.2% (active)
7,CC(Nc1nc(C(F)(F)F)nc2ccccc12)c1cccs1 (stereo not given),50.4% (active)
8,Cc1cccc(Nc2ccccc2C(=O)NCc2ccco2)c1C,43.1% (active)
9,CC(C)(C)OC(=O)NNc1c2ccccc2nc2ccccc12,21.1% (inactive)
10,CC(=O)Oc1c(C(=O)c2nnc(C)o2)c(=O)n(Cc2ccccc2)c2ccccc12,55% (active)
11,CN1CCN(c2ccccc2NC(=O)COc2ccc(C3CCCCC3)cc2)CC1,20% (inactive)
12,Cc1cccc(-n2ncc(Cl)c(Cl)c2=O)c1,87.5% (active)
13,CCN1CCN(c2nc(Nc3cc(OC)ccc3OC)nc(Nc3cc(OC)ccc3OC)n2)CC1,12.1% (inactive)
14,CCCn1nc(C(=O)Nc2ccc3nc(C)sc3c2)c2ccccc2c1=O,24.9% (inactive)
15,CCCCn1c(-c2cccc(C)c2)nc2cc3[nH]c(=O)c(C(C)C)nc3cc21,38% (inactive)
16,CCN(CC)S(=O)(=O)c1ccc(NC(=O)c2cccnc2Cl)c(NC(=O)c2cccnc2Cl)c1,95.8% (active)
17,COc1ccc(CN(C)C(=O)c2cc(-c3ccc(C)cc3C)nc3ccccc23)c(OC)c1OC,60.2% (active)
18,COc1ccc(CNC(=O)C(c2ccc(O)cc2)N(Cc2ccco2)C(=O)c2snc(C(N)=O)c2N)cc1 (stereo not given),45% (active)
19,CC(=O)/C(=N\Nc1ccc(Cl)cc1Cl)Sc1cccc2cccnc12,63% (active)
20,O=C(Nc1ccccc1Cl)/C(Cl)=C(\Cl)S(=O)c1ccccc1 (stereo not given),100% (active)
21,COC(=O)c1sc(-c2ccc(C(C)(C)C)cc2)cc1NC(=O)/C=C/C(=O)O,52.6% (active)
22,Cc1cc(C)c2c(-c3ccc(F)cc3)c(C#N)c(=O)n(C)c2n1,12% (inactive)
23,COc1cccc(-c2sc3ccc(OC)cc3c2-c2ccc(OCCN3CCCCC3)cc2)c1,49.5% (active)

row,Structure (SMILES),inhibition
1,CCc1ccc(CNC(=O)C2CCN(c3nnc(C)c4c(C)n(-c5ccc(C)cc5)nc34)CC2)cc1,56.7% (active)
2,CN(C)CCCN(C(=O)c1ccc(S(=O)(=O)N2CCCCCC2)cc1)c1nc2ccc(Br)cc2s1,21.9% (inactive)
3,CCC(c1nnnn1C1CCCC1)N(Cc1cccs1)Cc1cc2cccc(C)c2[nH]c1=O (stereo not given),13.8% (inactive)
4,CCCCNC(=O)C(C)N(CCN(C)C)C(=O)CCCN1C(=O)NC(c2ccc(Cl)cc2)C(C(=O)OCc2ccccc2)=C1C (stereo not given),15.1% (inactive)
5,COC(=O)CCNc1ccc2c(c1)OCCO2,50.1% (active)
6,O=C(CCCN1C(=O)/C(=C/c2cccs2)SC1=S)Nc1ccc(O)cc1,61.5% (active)
7,O=C(CN1C(=O)c2ccccc2S1(=O)=O)N1CCc2ccccc21,53% (active)
8,Cc1ccc(N(Cc2cc(=O)[nH]c3ccccc23)C(=O)CCl)cc1,74.9% (active)
9,Cn1c(=O)n(C)c2cc(C(=O)Nc3ccc(Br)cc3)ccc21,35.1% (inactive)
10,Cc1nc(N2CCN(c3ccccn3)CC2)c2c(C)c(C(=O)Nc3ccc(F)c(Cl)c3)sc2n1,34.2% (inactive)
11,CCn1cc(CN2CCC(C(=O)Nc3cccc(-c4cccc(Cl)c4)c3)CC2)c(C)n1,48% (active)
12,CCC1CCCCN1CCCNC(=O)c1cc2c(Cl)nc3ccccc3c2s1 (stereo not given),26% (inactive)
13,O=C1NC[C@@H](c2ccccc2)OC(=O)[C@H](Cc2ccc(F)cc2)CC/C=C/C[C@H]1CC(=O)N(CCO)Cc1ccccc1,54.5% (active)
14,Cc1cc2oc3ccc(NCCC4CCCN4C)cc3c(=O)c2cc1C (stereo not given),1.8% (inactive)
15,Cc1cc(Nc2cc(N3CCN(C)CC3)nc(Sc3ccc(NC(=O)C4CC4)cc3)n2)n[nH]1,82% (active)
16,CCN1C(=O)/C(=C\N2CCN(c3cccc(Cl)c3)CC2)SC1=S,45.1% (active)
17,O=C(CSc1cccc2cccnc12)N/N=C/c1cccnc1,45% (active)
18,CCOC(=O)/C(=C\c1ccc([N+](=O)[O-])cc1)C(=O)c1cc(C(C)=O)c(Nc2ccccc2)s1,99.6% (active)
19,CCOC(=O)N1CCN(C(=O)c2ccc(S(=O)(=O)c3ccc(C)cc3)c(NC(C)=O)c2)CC1,8.65% (inactive)
20,N#Cc1c(N)nc2c3c(sc(=N)c2c1N)NC(=O)CC3c1ccccc1Cl (stereo not given),2.45% (inactive)
21,CN(C)c1ccnc2sc3c(=O)n(Cc4ccccc4)cnc3c12,64.7% (active)
22,COc1ccc(-c2nnc(SC(=O)N3c4ccccc4Sc4ccccc43)o2)cc1,31.4% (inactive)
23,O=C(Nc1ccc(-c2csc(Nc3cccc(C(F)(F)F)c3)n2)cc1)c1cccc(C(F)(F)F)c1,-10.4% (inactive)

row,Structure (SMILES),inhibition
1,O=C(CCl)Nc1cccc(CP(=O)(c2ccccc2)c2ccccc2)c1,93.8% (active)
2,CCN(CC)c1ccc(/C=N/Nc2nc(C)cc(C)n2)c(O)c1,53% (active)
3,CCOC(=O)/C=c1\s/c(=C\c2ccc(C#N)cc2)c(=O)n1CC(=O)Nc1cccc(C)c1C,8.85% (inactive)
4,CCCCCCSc1ccc([C@@H]2[C@@H]3C(=O)N(CC)C(=O)[C@@H]3[C@]3(C(=O)OC)CCCCN23)cc1OC,21.6% (inactive)
5,Nc1ccc(C(=O)Nc2ccccc2N)cc1,6.25% (inactive)
6,Cc1ccccc1OCCOc1ccc([N+](=O)[O-])cc1/C=N/n1cnnc1,58.2% (active)
7,O=C(c1ccc(Cl)cc1)N1N=C(c2ccccn2)CC1(O)C(F)(F)F (stereo not given),15.9% (inactive)
8,CCN(CC)c1ccc(/C=N/NC(=O)c2cnccn2)c(O)c1,79% (active)
9,CCn1c(O)c(N=NC(=O)c2cccc(S(=O)(=O)N3CCCCC3)c2)c2ccccc21,36.7% (inactive)
10,COc1ccc2cc1Oc1ccc(cc1)C[C@H]1c3cc(c(OC)cc3CCN1C)Oc1c(O)c(OC)cc3c1[C@H](C2)N(C)CC3,100% (active)
11,N#Cc1ccc(C(=O)Nc2cccc3cccnc23)c(F)c1,1.3% (inactive)
12,COc1cc(NS(=O)(=O)c2ccc3ccccc3c2)c2ncccc2c1,88.3% (active)
13,Nc1nonc1-n1nnc(C(=O)N/N=C/c2ccccc2O)c1CN1CCCC1,33.8% (inactive)
14,CCOc1ccc(-c2cc(C(=O)N/N=C/c3ccc(O)cc3)c3ccccc3n2)cc1,76.8% (active)
15,C=CCN(CC=C)S(=O)(=O)c1ccc(C(=O)Nc2sc3c(c2C(N)=O)CCCCC3)cc1,10.8% (inactive)
16,Cc1c(C(=O)Nc2cccc(Cl)c2)cn2c(nc3ccccc32)c1C#N,9.95% (inactive)
17,COc1cc(OC)c2c(-c3cccc(-c4cccc(N)c4)c3)cc(=O)oc2c1,52.7% (active)
18,Cn1c(=O)n(C)c2cc(C(=O)Nc3ccc4c(c3)OCO4)ccc21,47.6% (active)
19,COc1ccc(/C=C2\SC(=S)N(CCC(=O)Nc3ccccn3)C2=O)cc1OC,54.1% (active)
20,COc1ccc(-c2nc3cc(C)ccn3c2NC2CCCCC2)cc1SC1CCCCC1,19.9% (inactive)
21,COc1ccc(CNc2nc(NCc3ccc(OC)cc3)c3ncn(C4CCCC4)c3n2)cc1,45.4% (active)
